Screening results deposited in PubChem BioAssay by several laboratories.
D1 mod = allosteric modulators of human D1 dopamine receptor; P21728; HEK293 D1, CRE-luciferase, dopamine EC30 potentiation; actives deviate in either direction; B-score at 10 µM; 5.9% of 58,000 active; AID 641;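 active = luminescence count or its row- and column-corrected plate score outside the 99.7% band of the plate's sample wells, on either side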
CYP2C9 act = activators of human CYP2C9; 1.4% of 96,000 active; activation factor at 5 µM; recombinant CYP2C9, luciferin-H conversion, luminescence; hits give high values; factor 1 = untreated enzyme, 0 = blocked; AID 1024; P11712;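 active = activation factor of 2 or more for CYP2C9 at a 5 µM dose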
CYP2C19 activ = increases human CYP2C19 enzyme activity | P33261 | AID 1025 | activation factor at 5 µM | recombinant CYP2C19, luciferin-H EGE luminescence; hits give high values; 0 = fully inhibited enzyme, 1 = untreated enzyme | 96,000 tested, under 10 active;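 active = activation factor of at least 2 at 5 µM in the primary screen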
Target sequence (P33261 whole entry, looked up): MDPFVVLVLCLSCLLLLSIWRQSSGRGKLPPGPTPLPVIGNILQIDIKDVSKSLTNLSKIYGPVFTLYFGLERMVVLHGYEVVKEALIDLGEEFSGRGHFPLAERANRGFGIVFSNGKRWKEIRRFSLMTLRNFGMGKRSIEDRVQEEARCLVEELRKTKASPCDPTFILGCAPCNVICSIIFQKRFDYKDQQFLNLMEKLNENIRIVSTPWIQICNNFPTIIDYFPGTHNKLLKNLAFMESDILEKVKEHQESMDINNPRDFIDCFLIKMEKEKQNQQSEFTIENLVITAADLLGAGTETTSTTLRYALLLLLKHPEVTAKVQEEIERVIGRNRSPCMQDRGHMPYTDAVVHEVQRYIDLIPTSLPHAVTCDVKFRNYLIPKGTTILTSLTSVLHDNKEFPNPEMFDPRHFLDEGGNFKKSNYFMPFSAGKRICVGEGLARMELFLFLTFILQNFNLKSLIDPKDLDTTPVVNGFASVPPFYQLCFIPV
CYP2C19 inh = blocks human cytochrome P450 2C19; P33261; CYP2C19 Supersomes, luciferin-H EGE luminescence, 30 min; inhibition, % at 5 µM; 21% of 96,000 active; AID 778;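 active = CYP2C19 inhibition above a set limit at 5 µM in the primary screen, cut at about 50% in these data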
CYP2C9 inh = blocks human cytochrome P450 2C9; P11712; CYP2C9 Supersomes, luciferin-H conversion, luminescence; inhibition, % at 5 µM; 20% of 96,000 active;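 active = blocking of liver enzyme CYP2C9 beyond about 50% at 5 µM, limit read from the data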
hDAT+cocaine = changed human dopamine transporter uptake under cocaine IC80. Q01959. LLC-PK1 hDAT cells, [14C]-dopamine uptake with cocaine IC80; actives deviate in either direction. B-score at 10 µM. 1.3% of 110,000 active. AID 449768;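 active = Z score or B-score, a plate-position-corrected score, falls beyond the plate's 99.7% confidence bounds, in either direction; inactive = both scores lie inside the 99.7% bounds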
Numbers stand for hits; . = inactive; / = not tested or not shown. In the library only some 28% were active in any assay of this set; here they are far more common.

SMILES	D1 mod	CYP2C9 act	CYP2C19 activ	CYP2C19 inh	CYP2C9 inh	hDAT+cocaine
COc1ccc(-n2cnc3cc(NCc4cccs4)ccc32)cc1	.	.	.	.	.	/
O=C(C1COc2ccccc2O1)N1CCn2c(nc3ccccc32)C1 (stereo not drawn)	.	.	.	85	.	.
CCOc1c(Br)cc(CNc2ccc3c(c2)OCCO3)cc1OC	/	.	.	86	86	.
COC(=O)C1=C(COc2ccccc2)NC(=O)NC1c1ccc(Cl)cc1 (stereo not drawn)	/	/	/	/	/	.
Cn1c(=O)oc2cc(S(=O)(=O)Nc3ccc4c(c3)OCO4)ccc21	.	.	.	80	53	.
COc1cccc(CNCCN2CCOCC2)c1OC	/	.	.	.	.	.
CCOc1cc(C)c(C(C)C)cc1S(=O)(=O)NCc1ccccn1	.	.	.	.	.	.
Cn1c(C(=O)N2CCc3ccccc32)cc2c(=O)n3ccccc3nc21	.	/	/	/	/	/
Cc1nnsc1SCC(=O)O	/	.	.	.	.	.
CCOC1(OCC)N=C(N)C2(C#N)C(c3ccc(NC(C)=O)cc3)C12C#N (stereo not drawn)	.	.	.	.	88	.
COc1ccc(-c2nc(C(N)=O)c3[nH]c(=O)n(-c4ccccc4OC)c3n2)c(OC)c1	.	.	.	.	.	.
CC(C)(C)OC(=O)N1CCC(c2cc(=O)n3[nH]cc(C(=O)NC4CCCC4)c3n2)CC1	/	.	.	.	95	.
N#Cc1nc(-c2cccs2)oc1NCCN1CCOCC1	/	.	.	.	.	/
O=C(Nc1ccccc1C(=O)NCCCn1ccnc1)c1ccccc1	.	.	.	84	96	.
Cn1nnnc1CCOCCc1nnnn1C	.	.	.	.	.	.
CC(C)NC(=O)COc1ncnc2sccc12	/	.	.	.	.	.
CCOC(=O)c1ccc2ncc(C(=O)OCC)c(NCc3ccco3)c2c1	.	.	.	.	56	.
COc1cc(CCC(=O)OCC(=O)Nc2ncc(Cl)cc2Cl)cc(OC)c1OC	.	.	.	.	.	.
Cc1nn(-c2ccccc2)c(Cl)c1C(=O)Nc1nnc(C2CCCC2)s1	.	.	.	.	94.4	.
Cc1cccc(C)c1NC(=O)C(C)c1ccc(-c2ccccc2)c(F)c1 (stereo not drawn)	/	.	.	.	82	.
COC(=O)c1ccc(Cn2nc(C)c(Br)c2C)cc1	-2.74	.	.	99.4	69.6	.
COc1ccc2nc(/N=C\N(C)C)sc2c1	.	.	.	.	.	.
O=C(N1CCOCC1)N1c2ccccc2Sc2ccccc21	/	.	.	55	.	.
COc1ccc(-c2nnn(Cc3ccccc3F)n2)cc1	/	/	/	/	/	.
CCOC(=O)c1c(C)[nH]c(C(=O)CSc2nnc(C3CC3)n2N)c1C	/	.	.	69.3	65.8	.
SMILES	D1 mod	CYP2C9 act	CYP2C19 activ	CYP2C19 inh	CYP2C9 inh	hDAT+cocaine
CCOC(=O)c1ccc(NC(=O)C(CC)CC)cc1	.	.	.	54.7	.	.
CCCSC1=C(C#N)C(c2cccnc2)C(C(=O)OCC)=C(c2ccccc2)N1 (stereo not drawn)	/	.	.	.	62	.
CCOc1ccccc1NC(=S)N1CCC(NC(=O)NC23CC4CC(CC(C4)C2)C3)CC1	/	.	.	.	.	.
O=C(/C=C/Nc1ccccc1)c1ccccc1	/	.	.	54.8	.	/
CCOc1c(CNCCN2CCOCC2)cccc1OC	/	.	.	.	.	.
Nc1nc(-c2ccc3c(c2)NC(=O)CO3)cs1	/	.	.	.	.	/
CCOc1cc(C)c(C(C)C)cc1S(=O)(=O)n1ccc(C)n1	.	.	.	54.2	.	.
Cc1ccc(-n2nnc3c(=O)n(Cc4cccc(C)c4)cnc32)cc1	.	.	.	.	.	.
CCOc1cc(S(=O)(=O)N(CC)CC)c(OCC)cc1-n1cnnn1	/	.	.	.	.	.
Cc1nc2c(C#N)c[nH]n2c(=O)c1Cc1ccccc1	/	.	.	.	63	.
CC(C)n1c(Nc2ccccc2)nc2ccccc21	.	.	.	.	.	.
COC(=O)c1ccccc1-c1ccc(/C=C2\C(=O)N(c3ccccc3)N=C2c2ccccc2)o1	/	.	.	94	83	.
COc1ccc(CN(C)C(c2ccccc2)c2nnnn2-c2ccccc2C)c(OC)c1C (stereo not drawn)	/	.	.	94	79	.
Cn1c(SCc2ccc(Cl)cc2)nc(C(F)(F)F)cc1=O	/	.	.	.	.	.
COc1cc(N2CN=c3s/c(=C\c4ccccn4)c(=O)n3C2)cc(OC)c1OC	.	.	.	.	56	.
COc1ccc(C2C(C#N)=C(N)OC3=C2C(=O)CC(C)(C)C3)c(OC)c1OC (stereo not drawn)	.	.	.	.	71	.
CC(Sc1n[nH]c(N)n1)c1nc2scc(-c3cccs3)c2c(=O)[nH]1 (stereo not drawn)	/	.	.	.	58.6	.
Cc1noc(C)c1CSc1nnc2n(-c3ccccc3)c(=O)c3ccccc3n12	.	/	/	/	/	/
Cc1cccc(/N=C/c2c(O)cc(C)oc2=O)n1	.	.	.	.	.	.
Cc1cccc(N2CCN(C(=O)CCc3nc4ccccc4[nH]3)CC2C)c1 (stereo not drawn)	/	.	.	75	56	.
c1coc(Cn2c(SCc3nc4ccccc4[nH]3)nnc2-c2cnccn2)c1	.	.	.	67	81	.
CCn1cc(C(=O)Nc2ccccc2C(=O)OC)c(=O)c2ccc(C)nc21	.	/	/	/	/	/
COc1ccc(-c2csc(NCc3ccco3)n2)cc1	/	.	.	.	.	.
Cc1c([N+](=O)[O-])c(C(=O)Nc2ccc3c(c2)OCCO3)nn1C	/	.	.	68	.	.
Cc1ccc(C2(c3ccc(C)cc3)CC2C(=O)Nc2ccc([N+](=O)[O-])cc2O)cc1 (stereo not drawn)	/	.	.	.	75	.
SMILES	D1 mod	CYP2C9 act	CYP2C19 activ	CYP2C19 inh	CYP2C9 inh	hDAT+cocaine
COC(=O)C1=C(C)N(C)C(=O)NC1c1ccc(C)cc1 (stereo not drawn)	/	.	.	53.6	.	.
Cc1cccc(N2CN=c3s/c(=C\c4ccncc4)c(=O)n3C2)c1	.	.	.	59	.	/
CCC(=O)c1cc(F)c(N2CCN(C(=O)Cc3ccccc3)CC2)cc1C	.	.	.	84.9	83.5	.
COc1ccc(O)c(-c2cn[nH]c2-c2cccs2)c1	.	.	.	99	88	.
COc1cccc(-c2nn(C)c3sc(C(=O)N4CCOCC4)cc23)c1	.	.	.	.	60.0	.
C[C@@H]1NC(=O)[C@H](CCCN=C(N)N)NC(=O)c2cc([N+](=O)[O-])cc(I)c2OCC[C@@H](C(N)=O)NC1=O	/	/	/	/	/	.
CCn1c(-c2ccc([N+](=O)[O-])cc2)n[nH]c1=S	/	.	.	.	.	.
N#CCSc1nnc(CNc2ccc(F)cc2)o1	/	/	/	/	/	.
Cc1nc2ccc(NC(=O)NCc3ccco3)cc2s1	.	.	.	.	.	.
COCCNC(=O)NC(=O)COC(=O)c1cc([N+](=O)[O-])ccc1Sc1nc(C)cs1	/	.	.	.	.	.
O=C(NC1=NCCS1)C1CC2CCC1C2 (stereo not drawn)	.	.	.	.	.	.
COc1ccc(N(CC(=O)Nc2ccc(S(=O)(=O)N3CCCCC3)cc2)S(C)(=O)=O)cc1OC	/	.	.	.	53.2	.
COC(=O)c1ccsc1NC(=O)CN1CCN(Cc2ccc3c(c2)OCO3)CC1	/	.	.	.	56.0	.
O=C(CSc1cn(CCNC(=O)c2ccccc2)c2ccccc12)NCc1ccco1	.	.	.	99.0	97.2	.
